Measured values reported in PubChem BioAssay AID1159580 (chemical genetic matrix, 2015).
Values joined by “and” are separate entries in the source; they are usually repeats but may differ in a detail not shown here. Equal values may be shown once. Among all 5,500 compounds or so, about 2,000 (36%) were called active. Not shown: some 18% with an inconclusive outcome. Rule as the data show it: active = normalized growth mostly below about 0.91 (no sharp cut-off); inconclusive = no clear call, values can overlap the other calls; inactive = mostly above about 0.92. The list shows a part of the results.

Experiment: chemical genetic growth profiling, strain panel (AID 1159580);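 also: tested at 20 µM; growth read once vehicle control cultures reached saturation at 30 °C; 1 = growth at the plate median or of vehicle wells; lower values mean less growth of the strain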
Conditions: S. cerevisiae deletion strains, growth OD

Measured: normalized growth

Nc1ccc(S(=O)(=O)Nc2nccs2)cc1
inactive: locus YAL013W, strain DEP1, hits give low values 1.01 | locus YAL021C, strain ccr4, hits give low values 1.02 | locus YAL026C, strain drs2, hits give low values 1.01 | locus YAL030W, strain snc1, hits give low values 1.02 | locus YBL061C, strain skt5, hits give low values 1.01 | locus YBR009C, strain hhf1, hits give low values 1 | locus YBR021W, strain FUR4, hits give low values 1 | locus YBR023C, strain chs3, hits give low values 1.03 | locus YBR171W, strain sec66, hits give low values 1.03 | locus YBR229C, strain ROT2, hits give low values 1 | locus YBR231C, strain swc5, hits give low values 1.04 | locus YBR279W, strain paf1, hits give low values 1.01 | locus YCL011C, strain gbp2, hits give low values 1.01 | locus YCL016C, strain dcc1, hits give low values 1 | locus YCL029C, strain bik1, hits give low values 0.998 | locus YCL069W, strain vba3, hits give low values 1.01 | locus YCR088W, strain abp1, hits give low values 1.01 | locus YDL005C, strain med2, hits give low values 1.01 | locus YDL035C, strain GPR1, hits give low values 1.04 | locus YDL040C, strain nat1, hits give low values 1.02 | locus YDL074C, strain BRE1, hits give low values 1.01 | locus YDL101C, strain DUN1, hits give low values 1 | locus YDL134C, strain PPH21, hits give low values 1.01 | locus YDL185W, strain tfp1, hits give low values 1.01 | locus YDL192W, strain arf1, hits give low values 1.01 | locus YDR001C, strain nth1, hits give low values 1.02 | locus YDR069C, strain doa4, hits give low values 1.02 | locus YDR101C, strain arx1, hits give low values 1 | locus YDR137W, strain rgp1, hits give low values 1.02 | locus YDR150W, strain NUM1, hits give low values 1.01 | locus YDR159W, strain sac3, hits give low values 1.02 | locus YDR162C, strain NBP2, hits give low values 1.02 | locus YDR195W, strain ref2 1.01 | locus YDR297W, strain sur2, hits give low values 1.02 | locus YDR318W, strain mcm21, hits give low values 0.985 | locus YDR334W, strain swr1, hits give low values 1.01 | locus YDR335W, strain msn5, hits give low values 1.02 | locus YDR388W, hits give low values 0.995 | locus YDR392W, strain spt3, hits give low values 0.954 | locus YDR502C, strain sam2, hits give low values 1.01 | locus YEL003W, strain gim4, hits give low values 1.02 | locus YEL037C, strain rad23, hits give low values 1.01 | locus YEL061C, strain CIN8 (second series), hits give low values 1.01 | locus YEL061C, strain CIN8, hits give low values 1 | locus YER015W, strain faa2, hits give low values 1.04 | locus YER016W, strain bim1, hits give low values 0.997 | locus YER110C, hits give low values 0.995 | locus YER111C, strain swi4, hits give low values 1.01 | locus YER155C, strain BEM2 (second series), hits give low values 1.01 | locus YER155C, strain BEM2, hits give low values 0.996 | locus YER167W, strain BCK2, hits give low values 1.03 | locus YFR010W, strain ubp6, hits give low values 1.02 | locus YGL078C, strain dbp3, hits give low values 1.01 | locus YGL086W, strain mad1, hits give low values 1.02 | locus YGL167C, strain pmr1, hits give low values 1.02 | locus YGL173C, strain kem1, hits give low values 1.02 | locus YGL227W, strain vid30, hits give low values 1.02 | locus YGL240W, strain doc1, hits give low values 1.02 | locus YGL248W, strain PDE1, hits give low values 1.02 | locus YGL253W, strain hxk2, hits give low values 1.02 | locus YGR078C, strain PAC10, hits give low values 1 | locus YGR135W, strain pre9, hits give low values 1.01 | locus YGR229C, strain SMI1, hits give low values 1.01 | locus YGR252W, strain gcn5, hits give low values 1.06 | locus YHR013C, strain ard1, hits give low values 1 | locus YHR027C, strain rpn1, hits give low values 1.02 | locus YHR030C, strain SLT2, hits give low values 1.01 and 0.999 | locus YHR079C, strain IRE1 (second series), hits give low values 0.995 | locus YHR079C, strain IRE1, hits give low values 1.03 | locus YHR094C, strain hxt1, hits give low values 0.99 | locus YHR129C, strain ARP1, hits give low values 1 | locus YHR142W, strain chs7, hits give low values 1.01 | locus YHR200W, strain rpn10, hits give low values 1 | locus YIL066C, strain RNR3, hits give low values 1.02 | locus YIL073C, strain SPO22, hits give low values 1 | locus YIL125W, strain kgd1, hits give low values 1.01 | locus YIR030C, strain dcg1, hits give low values 0.995 | locus YJL092W, strain hpr5, hits give low values 1.01 | locus YJL095W, strain BCK1 (second series), hits give low values 1.02 | locus YJL095W, strain BCK1, hits give low values 1 | locus YJL115W, strain asf1, hits give low values 1.02 | locus YJL129C, strain trk1, hits give low values 1.02 | locus YJL134W, strain LCB3, hits give low values 1.01 | locus YJL154C, strain vps35, hits give low values 1.01 | locus YJL164C, strain tpk1, hits give low values 0.996 | locus YJL166W, strain qcr8, hits give low values 1.03 | locus YJL168C, strain set2, hits give low values 0.992 | locus YJL187C, strain SWE1 (second series), hits give low values 1.01 | locus YJL187C, strain SWE1, hits give low values 1.02 | locus YJR043C, strain POL32, hits give low values 1 | locus YJR066W, strain TOR1, hits give low values 0.939
